This is a sample that favours compounds with a hit; in the whole collection about 19% have one here.
DT40 TDP1 CPT = growth inhibition of DT40 Tdp1-/-;hTDP1 cells with camptothecin (screen for TDP1 inhibitors); chicken DT40 Tdp1-/-;hTDP1 cells + 20 nM CPT, ATP luminescence, 48 h; Potency, µM (top dose mostly 46.2 µM), for inactives: top-dose activity change, negative = growth inhibition, usual class: inhibitors; 420,000 compounds, 12% hits; AID 686979; also: nearly all actives have a fitted effect of over 55% in size
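Chicken DT40 Tdp1-/- cells stably complemented with human TDP1 were seeded at 400 cells/well in medium containing 20 nM camptothecin, exposed to pin-transferred compounds, and grown at 37 °C for at least 48 hr. Viability was read as ATP luminescence.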
DT40 TDP1 no CPT = qHTS for Inhibitors of human tyrosyl-DNA phosphodiesterase 1 (TDP1): qHTS in cells in absence of CPT; Potency, µM (doses to about 46.2 µM), for inactives: at the top dose activity change, negative = growth inhibition, most hits filed as inhibitors; DT40 Tdp1-/- hTDP1 cells, no CPT, ATP luminescence, 48 h; 420,000 compounds, 15% hits; also: nearly all actives have a fitted effect of over 55% in size
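Growth kinetics read by CellTiter-Glo luminescence after ≥48 hr at 37 °C. Cells: DT40 Tdp1-/- stably carrying human TDP1, 400 per well, compound exposure in the absence of CPT (DMSO vehicle).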
HT1080 IDH1KD tx = kills HT-1080 cells with IDH1 knockdown | HT-1080 IDH1 knockdown viability, ATP luminescence, 48 h | Potency, µM (doses to about 46.1 µM), without a hit: top-dose activity, negative = toxicity, usual class: cytotoxic | 360,000 compounds, 2% hits | AID 686971;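 also: 0% = DMSO wells and -100% = cell-free medium wells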
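Luminescent ATP read-out (CellTiter-Glo, 10 min at room temperature) after 48 h compound exposure at 37 °C gave viability of IDH1-knockdown HT-1080 cells. Activity was normalised to DMSO and cell-free wells, then fitted as concentration-response curves.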
KB-3-1 tox = kills parental KB-3-1 adenocarcinoma cells. KB-3-1 viability, CellTiter-Glo ATP luminescence, 72 h. AID 1347075. Potency, µM (doses to about 46.1 µM), most hits filed as cytotoxic. 400,000 compounds, 1.4% hits; also: nearly all actives have a fitted effect of over 60% in size
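Cells are dispensed, compounds pinned in, plates held at 37 °C for 72 h, then CellTiter-Glo is added and luminescence read after 10 minutes. Cell line: parental KB-3-1 in phenol-red-free DMEM, 10% FBS.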
HT1080NT lethal = kills 2HG-producing HT-1080-NT fibrosarcoma cells; 360,000 compounds, 1.6% hits; HT-1080-NT fibrosarcoma viability, CellTiter-Glo ATP luminescence, 48 h; Potency, µM (top dose mostly 46.1 µM), for inactives: top-dose activity, negative = less viability, hits mostly cytotoxic;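 also: NT is the 2HG producing partner of a matched IDH1 knockdown line; 0% = DMSO-treated cells and -100% = media-only wells without cells; nearly all actives have a fitted effect of over 55% in size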
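Viability of the 2HG-overproducing fibrosarcoma line after 48 hours of compound exposure at 37 degrees C was determined by luminescence with CellTiter-Glo, and concentration-effect curves were then fitted and categorized.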
KB-V1 cytotox = KB-V1 MDR subline cytotoxicity. KB-V1 MDR cells viability, CellTiter-Glo, 72 h. Potency, µM (highest dose often 46.1 µM), actives largely listed as cytotoxic. 400,000 compounds, 3.4% hits; also: nearly all actives have a fitted effect of over 60% in size
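In this primary screen, KB-V1 cells overexpressing P-gp are incubated with library compounds (lowest to highest concentration) for 72 h at 37 degrees C before a luminescent ATP viability read.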
* = called active by the depositor; i = inactive; ? = inconclusive; · = no result shown. Calls follow the shape of the dose curve; as a rule, active = well fitted curve in the direction sought with a large enough effect; inconclusive = small, poorly fitted or top-dose-only effect, or another doubt; inactive = no such curve, though single readings can be large; an effect the other way counts as inactive or inconclusive. Unless noted, % is scaled to controls: 0 for no effect and ±100 for the full control effect; potency is read from the fitted curve at half-maximal effect.

SMILES	DT40 TDP1 CPT	DT40 TDP1 no CPT	HT1080 IDH1KD tx	KB-3-1 tox	HT1080NT lethal	KB-V1 cytotox
CCC(=O)Nc1cc(ON=C(C)C)cc([N+](=O)[O-])c1	11%	-2%	8%	i	-1%	i
CC=C1OC(n2cnc3c(N)ncnc32)C(O)C1O (stereo not drawn)	?	?	4%	i	12%	i
CCOc1cccc(C(=O)N(Cc2ccc(F)cc2)C2CCS(=O)(=O)C2)c1 (stereo not drawn)	3%	-3%	-2%	i	0%	i
Cc1cc(Br)ccc1NC(=O)CNC(=O)c1cnn(C)c1	-14%	-15%	-6%	i	9%	i
N#Cc1nc(-c2ccc(F)cc2)oc1N1CCC(C(N)=O)CC1	0%	-6%	-3%	i	10%	i
CCOc1cccc2cc(-c3nc(-c4ccc(Cl)cc4)c(C)s3)c(=O)oc12	7%	-8%	·	i	·	?
Cc1cccc(Cn2c(-c3ccc[nH]c3=O)nc3ccccc32)c1	?	21µM*	-7%	i	-5%	i
N#C/C(=C(/O)CN1CCOCC1)c1nc2ccccc2s1	8%	-28%	-4%	i	-6%	i
Cc1ccc(Cn2ccnc2SCC(=O)Nc2ccc3c(c2)OCCO3)cc1	-13%	-7%	·	·	·	·
Cc1ccc(S(=O)(=O)N2[C@@H](Cc3ccccc3)CO[C@H]2CC(=O)c2ccc(F)cc2)cc1	23µM*	?	-16%	i	-6%	?
CCN1CCN(CCNC(=O)c2ccc(CS(=O)c3ccc(Br)cc3)o2)CC1 (stereo not drawn)	-13%	15%	11%	i	0%	?
COc1ccc(C(=O)Nc2ccc3c4c(cccc24)CC3)cc1	-10%	?	?	i	-15%	13µM*
CC1(C(=O)Nc2cccc(OC(F)(F)F)c2)Cc2c(-c3ccc4c(c3)OCO4)ccnc2O1 (stereo not drawn)	21µM*	?	16µM*	?	?	i
COc1ccc(C(=O)N2CCC(C(=O)NCc3ccccn3)CC2)cc1	9%	-1%	12%	i	12%	i
CCOc1ccc(NC(=O)C(C)Oc2ccccc2C(=O)Nc2cccc(Cl)c2Cl)cc1 (stereo not drawn)	?	18µM*	-22%	i	-17%	i
COc1ccc(NC(=O)/C(Cl)=C(/Cl)S(=O)Cc2ccccc2)cn1 (stereo not drawn)	0.021µM*	0.018µM*	1.5µM*	5.8µM*	5.8µM*	8.2µM*
CCS(=O)(=O)c1ncc(Cl)c(C(=O)Nc2ccccc2OC)n1	1µM*	1µM*	?	2.6µM*	-17%	?
CN(Cc1ccccc1)C(=O)C1CCCN(Cc2ccc(Cl)cc2)C1 (stereo not drawn)	-95%	26µM*	-22%	?	-18%	?
CCSc1nc2c([nH]c3ccccc32)c(=O)n1-c1ccc(F)cc1	21µM*	?	·	i	·	?
CC(C)Oc1ccc(-c2nc(-c3cccnc3)no2)cc1	?	?	·	i	·	i
Cc1ccc(C(=O)c2c3ccc([N+](=O)[O-])cc3[n+]([O-])n2CCCC(N)=O)cc1	5.8µM*	?	-20%	?	-3%	i
O=C(CCNC(=O)C1CCN(S(=O)(=O)c2ccccc2)CC1)NCCc1ccc(Cl)cc1	-14%	-8%	0%	i	12%	i
COc1ccc(S(=O)(=O)N(CC(=O)N2CCOCC2)Cc2ccccc2)cc1C	-14%	-26%	-20%	i	0%	2.9µM*
CCOC(=O)c1cccc(NC(=O)CSc2nnc(COc3ccccc3)n2CC)c1	-25%	-14%	-5%	i	5%	12µM*
CCc1cc2c(C)ccc(C)c2nc1SCC(=O)Nc1c(C)[nH]c(=O)[nH]c1=O	21µM*	?	-10%	?	-9%	i
SMILES	DT40 TDP1 CPT	DT40 TDP1 no CPT	HT1080 IDH1KD tx	KB-3-1 tox	HT1080NT lethal	KB-V1 cytotox
Cc1cn(C2OC(COC(=O)c3ccccc3)C(OC(=O)c3ccccc3)C2OC(=O)c2ccccc2)c(=O)[nH]c1=O (stereo not drawn)	23µM*	?	?	i	-29%	?
Fc1ccc(-c2nn(-c3ccc(Cl)cc3)c3c2cnc2ccc(F)cc23)cc1	3%	-4%	·	i	·	i
CCCCN1C(=O)/C(=C(/C#N)C(=O)N2CCCC2)c2ccccc21	16µM*	21µM*	-2%	i	-11%	?
Fc1ccccc1N1CCN(c2ncnc3[nH]ncc23)CC1	15µM*	?	-7%	i	2%	i
CN(CCC1CCOCC1)C(=O)CC1C(=O)NCCN1Cc1c(F)cccc1Cl (stereo not drawn)	-16%	0%	0%	i	-9%	i
CCc1nc(N(CC)CC)c2oc3ccccc3c2n1	-28%	-24%	-15%	i	-21%	i
Cn1cnc([N+](=O)[O-])c1Sc1nnc(-c2cccnc2)n1C	?	?	-10%	i	-15%	i
O=C(NCCc1ccc(Cl)cc1)c1ccc2c(c1)N(Cc1ccccc1)C(=O)CS2	16µM*	18µM*	·	·	·	·
Cc1c(C)n(Cc2ccc(Cl)cc2)c2ccc(C(=O)NCCN3CCOCC3)cc12	?	?	?	?	?	i
CCOC(=O)c1ccc(-n2c(CN3CCOCC3)nc3ccc([N+](=O)[O-])cc3c2=O)cc1	-10%	-4%	15%	i	11%	i
COc1ccc(OCC(=O)Nc2c3c(nn2-c2ccc(OC)cc2)CS(=O)(=O)C3)cc1	-14%	-1%	0%	i	-3%	i
Cc1ccc(S(=O)(=O)N2[C@H](CC(=O)c3ccccc3)OC[C@@H]2C)cc1	?	?	2%	i	2%	?
Cc1ccc(C(=O)Nc2ccc3c(c2)OCO3)o1	15µM*	16µM*	-15%	?	-6%	?
NNc1nc(N)c2c(n1)-c1ccccc1CC21CCCC1	10µM*	16µM*	-21%	i	-15%	i
CCS(=O)(=O)N1CCC(C(=O)N2CCc3ccccc3C2)CC1	-14%	-20%	0%	i	1%	13µM*
COc1ccc(-c2nc(CN3CCN(C(=O)c4ccco4)CC3)c(C)o2)c(F)c1	0%	?	-8%	·	0%	·
CCCCCn1c(=O)[nH]c2cc(C(=O)N3CCN(c4ccc(F)cc4)CC3)ccc2c1=O	?	8.2µM*	0%	?	?	?
CCN(C)c1ccc(/C=C/c2ccnc3ccccc23)cc1	11µM*	11µM*	·	i	·	?

Compound activity (PubChem)
